Measured values as given in PubChem BioAssay (NCATS).
Inconclusive results are not listed. Active and inactive are the calls of the source. Calls follow the shape of the dose curve; as a rule, active = well fitted cell-killing curve with a large enough effect; inconclusive = small, poorly fitted or top-dose-only effect; inactive = no such curve, though single readings can be large or run the other way.

assay: qHTS of pediatric cancer cell lines to identify multiple opportunities for drug repurposing: Primary screen for A673 cells (AID 1347092); details: A673 Ewing sarcoma viability, CellTiter-Glo ATP luminescence, 48 h; series mostly up to 46 µM; also: nearly all actives have a fitted effect of over 45% in size
Method in brief: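 Luminescence from CellTiter-Glo, taken after 15 min at room temperature, served as the proxy for metabolically active cells following 48 h treatment. Both potency and efficacy were taken from curves fitted to the titration data.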
Potency is read from the fitted curve at half-maximal effect.

Row | SMILES | Potency
1 | Cc1ccc([N+](=O)[O-])[c]2c1[O][Hg]2 | 0.0531 µM (active)
2 | Clc1ccc(CSC(Cn2ccnc2)c2ccc(Cl)cc2Cl)cc1 (stereo unspecified) | 26.6 µM (active)
3 | CCO[C@H]1O[C@@H]2OC3(C)CC[C@H]4[C@H](C)CC[C@@H]([C@H]1C)[C@@]24OO3 | inactive
4 | COc1ccc2c3c1O[C@H]1[C@@H](O)C=C[C@H]4[C@@H](C2)N(C)CC[C@@]341 | 23.8 µM (active)
5 | N#Cc1nn(-c2c(Cl)cc(C(F)(F)F)cc2Cl)c(N)c1S(=O)C(F)(F)F (stereo unspecified) | inactive
6 | CN(C)C(=S)SSC(=S)N(C)C | 0.211 µM (active)

assay: qHTS of pediatric cancer cell lines to identify multiple opportunities for drug repurposing: Primary screen for SK-N-MC cells (AID 1347093); details: SK-N-MC viability, CellTiter-Glo luminescence, 48 h; series mostly up to 46 µM
Method in brief: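 Metabolically active cells were quantified by ATP-dependent luminescence (CellTiter-Glo, 15 min at room temperature) following 48 h treatment. Cells had been plated at 500-1,000 per well and settled for 5 h beforehand.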

Row | SMILES | Potency
7 | Cc1ccc([N+](=O)[O-])[c]2c1[O][Hg]2 | 0.0944 µM (active)
8 | Clc1ccc(CSC(Cn2ccnc2)c2ccc(Cl)cc2Cl)cc1 (stereo unspecified) | 33.5 µM (active)
9 | CCO[C@H]1O[C@@H]2OC3(C)CC[C@H]4[C@H](C)CC[C@@H]([C@H]1C)[C@@]24OO3 | 4.73 µM (active)
10 | COc1ccc2c3c1O[C@H]1[C@@H](O)C=C[C@H]4[C@@H](C2)N(C)CC[C@@]341 | 33.7 µM (active)
11 | CN(C)C(=S)SSC(=S)N(C)C | 0.188 µM (active)
